About 83,000 compounds went through this panel and 20% of them were active in at least one assay; those are over-represented in the sample as a whole.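 Assay: single dose, 48 h. Readout: percent growth (0 = no net growth; negative = cell death). Active: <10.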 A number with no mark means an inactive call. Activity calls are given as the source filed them.
What follows are molecules tested on HCC-2998 colon (assay: NCI-60 one-dose screen, 48 h (100 = growth as untreated, 0 = no growth, -100 = all killed)). Conditions: 10 µM unless noted.

Compound | growth
CCN1C(=O)c2ccc3c4c(ccc(c24)C1=O)C(=O)N(CCCNCc1ccccc1OC)C3=O | -82.6% (active)
O=C(/C=C/c1cc2ccccc2[nH]c1=O)c1ccc(Cl)cc1 | 10.2%
NNC(=O)C1CC2c3ccccc3C1c1ccccc12 (centres undefined) | 101%
O=C1Cc2cc(CCn3cncn3)c(Cl)cc2N1 | 75.1%
O=C(Cc1ccccn1)C(F)(F)C(F)(F)C(F)(F)F | 100%
CC[C@]1(O)CC2CN(CCc3c([nH]c4ccccc34)[C@@](C(=O)OC)(c3cc4c(cc3OC)N(C)[C@H]3[C@@](O)(C(=O)OC)[C@H](OC(C)=O)[C@]5(CC)C=CCN6CC[C@]43[C@@H]65)C2)C1 (some centres undefined) | -23.4% (active)
CCOC(=O)c1c(C)nc(C)c(C(=O)OCC)c1-c1cccnc1 | 104%

These molecules were tested on KM12 colon in the same assay as above. Conditions: 10 µM unless noted.

Compound | growth
N#Cc1cccc(/C=C(/C(=O)c2ccccc2)c2ccccc2)c1 | 22.3%
CCN1C(=O)c2ccc3c4c(ccc(c24)C1=O)C(=O)N(CCCNCc1ccccc1OC)C3=O | -35.1% (active)
O=C(/C=C/c1ccc(Cl)cc1)c1ccccc1 | 77.1%
O=C(/C(=C/c1cccc([N+](=O)[O-])c1)c1ccccc1)c1ccccc1 | 18.3%
Nc1nc2ncc(CCNc3ccc(C(=O)NC(CCC(=O)O)C(=O)O)cc3)nc2c(=O)[nH]1 (centres undefined) | 110%
Cc1c(C(N)=O)sc2ncn(Cc3ccccc3)c(=O)c12 | 110%
c1ccc(-c2nn[nH]n2)c(-c2ccc(CN3CCN(c4nsc5ccccc45)CC3)cc2)c1 | 101%
NC(=O)NN=C(C1CC1)C1CC1 | 104%
COc1cc2c(-c3nc4cc(Cl)c(F)cc4s3)cc(=O)oc2c(C)c1OC | -89.7% (active)
N#Cc1ccc(NC(=O)Nc2ccc(Oc3ccc(NC(=O)Nc4ccc(C#N)cc4)cc3)cc2)cc1 | 9.37% (active)
CC1(C)OC(=O)C(=Cc2ccccc2Br)C(=O)O1 | 108%
O=C(/C=C/c1cc2ccccc2[nH]c1=O)c1ccc(Cl)cc1 | -1.06% (active)
Cc1cc(N2CCOCC2)nc(N2CCOCC2)n1 | 107%
CC/C=C\C=C/C(=O)N/C=C/CC1Cc2cccc(O)c2C(=O)O1 (centres undefined) | 42.1%
COc1ccc(-c2csc(NC(=O)c3cc(O)c(O)c(O)c3)n2)cc1 | 84.8%
NNC(=O)C1CC2c3ccccc3C1c1ccccc12 (centres undefined) | 115%
COc1ccc(OC)c(NC(=O)c2cc3oc4ccccc4c3cc2O)c1 | 99.5%
CCCc1cc(=O)n2c(C(=O)Nc3ccccc3OC)c(C(=O)Nc3ccc(F)cc3)sc2n1 | 76.6% [30 µM]
N#Cc1c2ccccc2c2n1-c1ccccc1OC(c1ccccc1)C2=O (centres undefined) | 16%

Compound | growth
CCOC(=O)/C(=C/c1ccccc1)C(=O)c1ccccc1 | 67.1%
O=C(Nc1nc(-c2ccccc2)cs1)c1cc(O)c(O)c(O)c1 | 64.7%
COc1cc(/C=C2\CCC/C(=C\c3ccc(OCC4CO4)c(OC)c3)C2=O)ccc1OCC1CO1 (centres undefined) | -0.568% (active)
C/C(=N\N1CC(=O)NC1=O)c1ccc([N+](=O)[O-])o1 | 96.3%
Cc1ccc(C(C)C)cc1NC(=O)Nc1ccc([N+](=O)[O-])cc1 | 2.72% (active)
O=C1Cc2cc(CCn3cncn3)c(Cl)cc2N1 | 36%
COc1cc(OC)c2cc(C(=O)O)c(=O)oc2c1 | 114%
Cn1c(=O)c2nc(SCc3ccccc3)n(C)c2n(C)c1=O | 104%
O=C1OCCCCCCCCCC#Cc2ccccc21 | 136%
COc1cc(/C=C/C(=O)c2c(-c3ccc(Cl)cc3)nc3sc(C)nn23)cc(OC)c1OC | 73.6%
COc1cc2c(C#N)n3c(c2cc1OC)C(=O)C(c1ccccc1)Oc1ccccc1-3 (centres undefined) | 23.4%
O=C(Cc1ccccn1)C(F)(F)C(F)(F)C(F)(F)F | 135%
COc1cc(/C=C/C(=O)Nc2ccc3c(c2)/C(=C\c2cccn2C)C(=O)N3)cc(OC)c1OC | 33.8%
COc1cc(/C=C/C(=O)c2c(-c3ccc(F)cc3)nc3sc(C)nn23)cc(OC)c1OC | 21.8%
CN(C)c1ccc(/C=C\c2ccnc3ccccc23)cc1 | 55.8%
CC[C@]1(O)CC2CN(CCc3c([nH]c4ccccc34)[C@@](C(=O)OC)(c3cc4c(cc3OC)N(C)[C@H]3[C@@](O)(C(=O)OC)[C@H](OC(C)=O)[C@]5(CC)C=CCN6CC[C@]43[C@@H]65)C2)C1 (some centres undefined) | -7.67% (active)
CCOC(=O)c1c(C)nc(C)c(C(=O)OCC)c1-c1cccnc1 | 110%
COc1ccc(/C=C(\C#N)c2ccccc2)cc1 | 49.2%
